# Six1-Eya2 blk: inhibitors of human Six1/Eya2 interaction | AlphaScreen GST-Six1/His-Eya2 binding, biochemical; active compounds read low | activity change, % (test concentration not listed) | 360,000 tested, 0.56% active | AID 651725; in the data active = activity change below about -65%; inconclusive = mostly about -30% to -63%
# Target sequence (O00167 whole entry, looked up): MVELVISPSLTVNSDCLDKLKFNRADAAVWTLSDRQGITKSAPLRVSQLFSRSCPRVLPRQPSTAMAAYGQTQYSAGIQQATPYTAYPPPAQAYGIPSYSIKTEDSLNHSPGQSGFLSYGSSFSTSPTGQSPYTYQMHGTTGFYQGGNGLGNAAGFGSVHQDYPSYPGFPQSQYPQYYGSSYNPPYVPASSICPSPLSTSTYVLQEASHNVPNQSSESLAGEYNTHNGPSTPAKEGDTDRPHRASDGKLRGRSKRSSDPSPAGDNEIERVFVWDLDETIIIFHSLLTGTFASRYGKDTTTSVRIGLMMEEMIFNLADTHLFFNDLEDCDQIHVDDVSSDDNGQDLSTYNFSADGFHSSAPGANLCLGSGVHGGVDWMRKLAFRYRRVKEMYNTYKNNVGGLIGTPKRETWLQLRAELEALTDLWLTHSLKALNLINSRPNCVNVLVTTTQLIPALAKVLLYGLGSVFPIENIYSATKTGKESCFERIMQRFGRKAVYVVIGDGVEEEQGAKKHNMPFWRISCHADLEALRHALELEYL
# Target sequence (Q15475 whole entry, looked up): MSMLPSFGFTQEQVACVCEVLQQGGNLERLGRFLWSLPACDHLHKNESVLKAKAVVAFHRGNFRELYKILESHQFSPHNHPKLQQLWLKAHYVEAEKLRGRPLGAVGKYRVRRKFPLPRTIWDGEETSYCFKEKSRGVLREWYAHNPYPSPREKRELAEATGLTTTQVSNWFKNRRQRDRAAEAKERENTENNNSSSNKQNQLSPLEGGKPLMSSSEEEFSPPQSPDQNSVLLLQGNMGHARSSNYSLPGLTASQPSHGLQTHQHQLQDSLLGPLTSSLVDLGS
#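 Homogeneous AlphaScreen proximity assay pairing GST-Six1 with His-tagged Eya2 (added as 5X mix: 250 nM and 500 nM) in 50 mM Tris pH 8.0, 300 mM NaCl, 1 mM TCEP. Glutathione donor and nickel acceptor beads; 1 h, 37 °C, dark.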
# uPA surface inh: cell surface uPA generation inhibition; cell surface uPA generation assay, qHTS; Potency, µM (highest dose often 38.3 µM), for the others: at the top dose activity change, negative = inhibition, usual class: inhibitors; 330,000 tested, 0.31% active; active = well fitted inhibition curve with a large enough effect; inconclusive = small, poorly fitted or top-dose-only effect; inactive = no such curve, though single readings can be large or run the other way; tested in mouse RAW 264.7 cells; note: potency is the fitted concentration of half-maximal effect; nearly all actives have a fitted effect of over 55% in size
# CtBP-E1A inh: inhibitors of CtBP/E1A interaction; activity change, % (no concentration beside the values); AlphaScreen GST-E1A/His-CtBP binding, 1536-well; active compounds read low; 340,000 tested, 0.49% active; in the data active = activity change below about -65%; inconclusive = mostly about -30% to -63%
#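 Homogeneous bead-based format: GST-tagged E1A captured on glutathione donor beads, His-tagged CtBP on nickel acceptor beads; compounds precede bead addition by 2 h at 37 °C.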
# L3MBTL1 inh: blocks human L3MBTL1 | AlphaScreen L3MBTL1–H3K9me1 peptide binding | Q9Y468 | Potency, µM (series often up to 57.1 µM), inactives show top-dose activity, negative = inhibition, actives largely listed as inhibitors | AID 485360 | 230,000 tested, 0.66% active; note: potency is the fitted concentration of half-maximal effect; nearly all actives have a fitted effect of over 60% in size
#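 AlphaScreen assay: L3MBTL1 (50 nM final) was preincubated 30 min at room temperature with biotinylated H3(1-15)K9me1 peptide (75 nM final), then 30 min with library compounds; streptavidin donor and nickel chelate acceptor beads (10 ug/mL final) added, 30 min dark.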
# USP2a block: inhibitors of human ubiquitin-specific protease USP2a. O75604. USP2 core, Ub-CHOP2 coupled fluorogenic reporter, 485/531. Potency, µM (titrated, usually from 38.3 µM), inactives show at the highest dose activity change, negative = inhibition, actives largely listed as inhibitors. 330,000 tested, 0.01% active. AID 463254;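 note: potency is the fitted concentration of half-maximal effect; plate controls were DMSO wells for no effect and full inhibition by NEM control for full effect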
#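 USP2 core (10nM final) preincubated 30min RT with compound in 20mM Tris-HCl pH 8.0, 2mM CaCl2, 2mM beta-mercaptoethanol, 0.05% CHAPS; 25nM Ub-CHOP2 plus 25nM reporter substrate added, fluorescence (Ex485/Em531) read after 60min.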
# Eya2 phos inh: blocks the phosphatase activity of human Eya2; O00167; recombinant Eya2, OMFP fluorescence dephosphorylation (OMFP is methylfluorescein phosphate); Potency, µM (doses to about 76.9 µM), without a hit: at the highest dose activity, negative = inhibition, hits mostly inhibitors; 330,000 tested, 0.006% active; note: potency is the fitted concentration of half-maximal effect
#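 Eya2 (0.2 uM) preincubated 10 min at ambient with compound, then OMFP substrate added at 50 uM; 10 min reaction in 50 mM HEPES pH 7.5, 50 mM NaCl, 5 uM MgCl2, 0.05% BSA, 1 mM DTT. Fluorescence read at Ex 485/Em 525 nm.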
# The depositor's hits bear a star; ? = inconclusive; · = no result given; [ ] = dose if it differs, or a comment. Only some compounds are listed: those with a hit (about 1.2% of all), similar ones and a draw of the others. Unless noted, calls come from the whole dose curve; as a rule, active = well fitted curve in the direction sought with a large enough effect; inconclusive = small, poorly fitted or top-dose-only effect, or another doubt; inactive = no such curve, though single readings can be large; an effect the other way counts as inactive or inconclusive. Unless noted, % is set by controls: 0 for no effect and ±100 for the full control effect.
SMILES,Six1-Eya2 blk,uPA surface inh,CtBP-E1A inh,L3MBTL1 inh,USP2a block,Eya2 phos inh
Cc1cc(C(=O)N/N=C/c2cccc([N+](=O)[O-])c2)c2ccccc2n1,-9.4,-2.1%,-5.6,1.4%,0.2%,4.4%
COc1cccc(N=Nc2ccc3cccnc3c2O)c1,-91.1*,?,·,·,0.1%,8.6%
CN(C)C(=O)CSc1cccc2cccnc12,-91.4*,-14.5%,-94.4*,-16.1%[11.4 µM],1.9%,11.3%
O=C(Oc1ccc2c(c1)OCC2=O)c1ccccc1,-71.2*,-5.0%,-1.6,·,4.3%,-14.9%
Cc1cccc(NCc2ccc(O)c3ncccc23)c1,-79.9*,-2.8%,-86.3*,?,2.0%,4.4%
CC(C)N=c1scc(-c2ccco2)n1/N=C/c1ccc(O)c(O)c1,?,?,?,?,2.0%,?
CCN(CC)C(=O)c1sc2nc(Cc3ccccc3)[nH]c(=O)c2c1C,1.6,4.8%,0.0,-3.0%,2.6%,2.3%
CC(C)N1CCC1(C)C(=O)Nc1ccc2cn[nH]c2c1 (centres undefined),-0.8,·,7.8,·,·,·
CCN(CC)CCn1c2ccccc2c(=O)c2c(O)ccc(O)c21,-68.8*,3.7%,-0.3,·,·,·
CCCc1cc(=O)n(-c2nc3ccccc3s2)[nH]1,-1.2,-1.7%,2.1,13.5%,-2.8%,16.6%
CCCNC(=O)OCc1cccnc1Sc1ccc(C)cc1,0.9,2.0%,8.9,-16.4%,-0.4%,-6.5%
Cc1cccc(CCN2C(N(C)C)=NC[C@@H]2Cc2ccccc2)c1,38.8,10µM*,-24.9,-0.9%,1.3%,-37.9%
COc1cc([N+](=O)[O-])ccc1NC(=S)NC(=O)CC(C)(C)C,-3.5,2.8%,·,-8.1%,2.3%,2.2%
CCNc1nc(NCC)nc(N/N=C/c2ccc([N+](=O)[O-])o2)n1,-83.5*,-4.9%,-85.4*,·,4.9%,-18.8%
O=C(O)/C=C/C(=O)c1ccc2c(c1)CCc1ccccc1-2,?,5.01µM*,0.5,-1.7%,-1.1%,-3.9%
O=C(c1ccc2nc(-c3ccco3)c(-c3ccco3)nc2c1)N1CCN(c2ccccc2)CC1,?,·,-21.5,?,1.5%,3.1%
CC1=C(C#N)C(=O)N(C2CCS(=O)(=O)C2)C(=O)/C1=C\c1ccc(C)o1 (centres undefined),·,·,·,14.1µM*,?,-2.4%
COCc1ccc(C(=O)N2CCCCC2C(=O)Nc2ccc(-n3nc(C)cc3C)cc2)o1 (centres undefined),-9.6,-2.2%,2.2,·,4.6%,10.9%
CCOc1ccccc1C1N=C(c2ccc(OC)cc2)CC(c2ccccc2O)N1 (centres undefined),-3.1,-8.3%,7.0,·,3.9%,-10.2%
CCOc1ccccc1-c1c2cc(O)c(=O)cc-2oc2cc(O)c(O)cc12,?,-9.0%,3.3,1.26µM*,19.7%,19.7%
O=C(O)[C@@H](c1ccccc1)N1Cc2ccccc2C1=O,3.6,7.1%,-12.3,17.8µM*,0.2%,4.9%
CN(C)c1ccc(/C=N/NC(=O)CNC(=O)c2ccc3c(c2)OCCO3)cc1,-5.4,4.0%,-11.6,·,1.1%,4.7%
O=C(Cn1c(=O)c2sccc2n(Cc2ccc([N+](=O)[O-])cc2)c1=O)NCCc1ccccc1,?,6.1%,-88.7*,7.0%,-1.5%,-17.4%
O=S1(=O)N=C(N(CCO)/N=C/c2ccc(Cl)cc2)c2ccccc21,?,-0.9%,·,·,4.7%,2.0%
Oc1ccc(/C=C/c2ccc3ccccc3n2)cc1,8.8,?,·,42.4%,-1.5%,-1.0%
SMILES,Six1-Eya2 blk,uPA surface inh,CtBP-E1A inh,L3MBTL1 inh,USP2a block,Eya2 phos inh
CC1=C(C#N)c2nc(N)c(C#N)c(C)c2/C1=C\c1ccc(-c2ccccc2C(=O)O)o1,?,-6.4%,-11.5,15.8µM*,0.1%,11.6%
CCN(CC)c1ccc(C(=C2C=CC(=[N+](CC)CC)C=C2)c2ccccc2)cc1,?,-7.9%,-7.7,·,·,·
O=S(=O)(c1ccc(F)cc1)N1CCN(C(=S)NC2CC2)CC1,12.9,-0.8%,18.5,1.0%,1.0%,-5.0%
CCCCCOc1ccc(C(O)C(CN2CCOCC2)c2ccccc2)cc1 (centres undefined),5.5,0.2%,1.5,2.0%,-4.5%,-7.2%
O=C(O)c1cccc(Nc2nc(-c3cccnc3)nc3ccccc23)c1,-80.5*,4.7%,?,?,1.2%,8.3%
Cc1cc(C(=O)NNC(=O)/C=C/c2ccco2)c(C)o1,?,9.4%,-19.5,7.94µM*,-0.6%,-3.0%
Fc1c(F)c(F)c(/C=N/NC(=S)Nc2cccnc2)c(F)c1F,-0.1,-1.0%,-1.0,-15.3%,-0.3%,4.4%
O=[N+]([O-])c1ccc(Nc2ccccc2)c2nonc12,-13.2,-8.3%,·,·,1.9%,-4.4%
O=C(NCc1ccc(Cl)cc1)N1CCN(Cc2ccccc2)CC1,5.9,?,·,-1.3%,0.9%,2.2%
CN1CCN(C(c2ccc(C(F)(F)F)cc2)c2cc(Cl)c3cccnc3c2O)CC1 (centres undefined),·,·,·,·,2.4%,-2.4%
Cc1[nH][nH]c(=O)c1C(c1ccc(-c2cccc(C(=O)O)c2)o1)c1c(C)[nH][nH]c1=O,-5.0,-0.2%,-15.4,25.1µM*,5.0%,14.0%
Nc1ccc2ccccc2c1N=Nc1ccccc1,-76.0*,-2.2%,-76.8*,·,·,·
CC(Oc1ccc(Br)cc1)C(=O)Nc1nc(-c2ccccn2)cs1 (centres undefined),-73.1*,1.8%,?,·,3.0%,0.9%
CCc1ccc(OCC(=O)N/N=C\c2ccco2)c([N+](=O)[O-])c1,0.2,-1.9%,1.5,35.5µM*,2.2%,-3.0%
O=C(OCc1ccccc1)N1CCC2CC1c1ccc(-c3cccc(F)c3)cc12 (centres undefined),22.9,·,10.8,·,·,·
CCOc1cccc(/C=N/NC(=O)c2cc(-c3cccn3C)n[nH]2)c1O,-87.0*,-2.9%,-84.9*,-15.2%,0.6%,2.6%
Oc1ccc(C=NNC(=S)Nc2ccc(F)cc2)c(O)c1,-80.5*,-12.4%,-93.3*,·,·,·
O=C(O)c1ccc(S(=O)(=O)N2CCC3(CC2)CC(=O)c2ccccc2O3)cc1,8.7,19.1%,-3.6,-8.3%,4.4%,9.6%
O=C1c2ccccc2-c2onc3ccc(N4CCCC4)c1c23,-67.6*,?,?,?,?,?
O=S(=O)(c1ccccc1)N1CCNCC1,-13.6,-0.4%,8.2,·,·,·
Cc1cccc(C)c1Nc1c(-c2ccccn2)nc2ccccn12,-84.2*,4.47µM*,·,?,1.1%,-26.6%
CCCS(=O)(=O)c1ncc(Cl)c(C(=O)Nc2ccc(S(=O)(=O)Nc3ncccn3)cc2)n1,-83.2*,-3.4%,-76.6*,·,2.0%,3.9%
c1ccc2[nH]c3cc4ncnc4cc3nc2c1,?,-2.1%,-72.9*,-22.2%,?,22.4%
O=C1CSC(=S)N1/N=C/c1ccc2c(c1)OCCO2,-27.8,-1.5%,-81.8*,·,1.3%,9.5%

# Bioassay records: PubChem, National Center for Advancing Translational Sciences (NCATS)
